In article PMC7862700, “An all-to-all approach to the identification of sequence-specific readers for epigenetic DNA modifications on cytosine”:

What was measured:
Assay in all cases: DAPPL (digital affinity profiling via proximity ligation, sequencing); 10 mM Tris-HCl pH 7.5, 50 mM NaCl, 1 mM DTT, 4% glycerol, room temperature, 30 min; GST-TFs on glutathione beads, 16-mer random dsDNA library, 0.1% formaldehyde crosslink after washing; high values mean tight binding
Conditions in all cases: protein: recombinant; tags: N-terminal GST; dsDNA, one strand shown
[1] = biological target: T1, FLI1 (Homo sapiens, UniProt Q01543 1-452)
T1 sequence: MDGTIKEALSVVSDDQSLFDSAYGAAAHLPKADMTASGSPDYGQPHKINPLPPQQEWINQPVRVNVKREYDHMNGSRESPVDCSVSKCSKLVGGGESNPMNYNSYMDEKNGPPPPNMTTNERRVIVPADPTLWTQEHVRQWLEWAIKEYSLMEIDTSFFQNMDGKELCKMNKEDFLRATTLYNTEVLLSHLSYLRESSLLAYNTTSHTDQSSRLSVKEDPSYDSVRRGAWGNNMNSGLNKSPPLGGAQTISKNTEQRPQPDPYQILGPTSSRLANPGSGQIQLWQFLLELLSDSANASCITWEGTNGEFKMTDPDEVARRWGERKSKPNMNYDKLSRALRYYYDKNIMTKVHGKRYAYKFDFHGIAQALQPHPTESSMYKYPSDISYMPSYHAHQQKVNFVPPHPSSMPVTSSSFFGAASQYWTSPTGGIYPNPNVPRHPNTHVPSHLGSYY
Summary of the method: (§1)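 Binding signal is defined as a hexamer's read frequency for one factor over its frequency for the tag-only sample. To obtain reads, GST-fused human transcription factors were expressed in yeast, captured on glutathione beads, barcoded with DNA and pooled with that sample. Pools met 200 nmole of a 16-mer random double-stranded DNA library in Tris/NaCl/DTT/glycerol buffer for 30 min at room temperature before washing, 0.1% formaldehyde crosslinking, proximity ligation (BsaI/T4 ligase, 1 h, 37 °C), PCR and Illumina NextSeq500 sequencing.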

[2] = biological target: T2, GABPA (Homo sapiens, UniProt Q06546 1-454)
T2 sequence: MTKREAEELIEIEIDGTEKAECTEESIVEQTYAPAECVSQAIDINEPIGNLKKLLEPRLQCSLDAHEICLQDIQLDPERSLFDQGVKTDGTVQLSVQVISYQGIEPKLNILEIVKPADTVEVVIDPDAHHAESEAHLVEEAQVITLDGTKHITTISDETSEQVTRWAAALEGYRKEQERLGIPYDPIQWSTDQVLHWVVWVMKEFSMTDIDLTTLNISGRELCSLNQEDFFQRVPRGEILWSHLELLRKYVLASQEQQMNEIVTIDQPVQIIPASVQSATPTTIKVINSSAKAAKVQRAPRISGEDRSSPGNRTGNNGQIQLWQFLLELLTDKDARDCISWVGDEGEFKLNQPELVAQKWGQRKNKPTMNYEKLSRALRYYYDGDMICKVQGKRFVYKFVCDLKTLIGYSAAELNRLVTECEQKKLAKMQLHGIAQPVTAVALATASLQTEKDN
Summary of the method: as §1

[3] = biological target: SPI1 (Homo sapiens, UniProt P17947 1-270)
Summary of the method: as §1

[4] = biological target: SPIB (Homo sapiens, UniProt Q01892 1-262)
Summary of the method: as §1

[5] = biological target: ETV5 (Homo sapiens, UniProt P41161 1-510)
Summary of the method: as §1

[6] = biological target: T3, SPIC (Homo sapiens, UniProt Q8N5J4 1-248)
T3 sequence: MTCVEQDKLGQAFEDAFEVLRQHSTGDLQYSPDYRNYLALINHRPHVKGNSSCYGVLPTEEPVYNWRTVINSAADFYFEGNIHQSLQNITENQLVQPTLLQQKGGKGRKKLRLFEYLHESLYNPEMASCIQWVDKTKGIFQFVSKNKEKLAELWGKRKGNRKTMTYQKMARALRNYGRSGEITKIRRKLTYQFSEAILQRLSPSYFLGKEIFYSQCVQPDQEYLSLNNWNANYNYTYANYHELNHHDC
Summary of the method: as §1

[7] = biological target: T4, ERF (Homo sapiens, UniProt P50548 1-548)
T4 sequence: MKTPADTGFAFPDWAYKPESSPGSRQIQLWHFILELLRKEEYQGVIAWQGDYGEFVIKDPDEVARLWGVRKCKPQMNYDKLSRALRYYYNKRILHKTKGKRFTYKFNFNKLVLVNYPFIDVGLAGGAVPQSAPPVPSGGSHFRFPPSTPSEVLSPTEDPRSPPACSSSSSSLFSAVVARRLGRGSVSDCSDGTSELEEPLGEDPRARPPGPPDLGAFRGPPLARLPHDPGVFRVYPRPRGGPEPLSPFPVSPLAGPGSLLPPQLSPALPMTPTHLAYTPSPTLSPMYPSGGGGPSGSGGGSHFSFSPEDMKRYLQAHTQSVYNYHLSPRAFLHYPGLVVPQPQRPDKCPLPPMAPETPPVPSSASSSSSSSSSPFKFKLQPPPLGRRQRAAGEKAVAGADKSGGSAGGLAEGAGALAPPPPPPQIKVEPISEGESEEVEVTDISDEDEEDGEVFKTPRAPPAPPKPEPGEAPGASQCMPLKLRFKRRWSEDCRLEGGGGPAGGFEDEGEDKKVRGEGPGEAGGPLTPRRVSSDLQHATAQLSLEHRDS
Summary of the method: as §1

[8] = biological target: T5, ERG (Homo sapiens, UniProt P11308 1-479)
T5 sequence: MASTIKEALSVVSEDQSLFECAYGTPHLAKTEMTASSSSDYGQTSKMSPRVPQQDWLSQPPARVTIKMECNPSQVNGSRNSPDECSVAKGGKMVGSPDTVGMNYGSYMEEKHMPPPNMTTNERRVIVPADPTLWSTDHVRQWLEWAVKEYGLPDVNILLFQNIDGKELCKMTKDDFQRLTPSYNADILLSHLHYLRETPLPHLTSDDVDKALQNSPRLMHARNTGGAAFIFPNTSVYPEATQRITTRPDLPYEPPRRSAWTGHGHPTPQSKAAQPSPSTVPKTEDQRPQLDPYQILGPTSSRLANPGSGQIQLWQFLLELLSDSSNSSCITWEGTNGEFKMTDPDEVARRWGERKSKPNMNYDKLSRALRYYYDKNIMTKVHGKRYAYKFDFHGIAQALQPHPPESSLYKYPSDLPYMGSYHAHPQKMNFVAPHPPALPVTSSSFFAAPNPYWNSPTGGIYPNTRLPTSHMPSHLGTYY
Summary of the method: as §1

[9] = biological target: ELF1 (Homo sapiens, UniProt P32519 1-619)
Summary of the method: as §1

[10] = biological target: T6, EHF (Homo sapiens, UniProt Q9NZC4 1-300)
T6 sequence: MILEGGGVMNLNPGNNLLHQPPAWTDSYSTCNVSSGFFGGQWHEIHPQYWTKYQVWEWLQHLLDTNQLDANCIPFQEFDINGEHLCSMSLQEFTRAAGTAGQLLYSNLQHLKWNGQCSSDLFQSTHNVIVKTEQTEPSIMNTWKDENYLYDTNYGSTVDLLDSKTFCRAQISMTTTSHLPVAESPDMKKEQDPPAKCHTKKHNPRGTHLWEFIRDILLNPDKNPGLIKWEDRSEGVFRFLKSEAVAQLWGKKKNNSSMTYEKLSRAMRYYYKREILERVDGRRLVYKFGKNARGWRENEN
Summary of the method: as §1

[11] = biological target: T7, ELK3 (Homo sapiens, UniProt P41970 1-407)
T7 sequence: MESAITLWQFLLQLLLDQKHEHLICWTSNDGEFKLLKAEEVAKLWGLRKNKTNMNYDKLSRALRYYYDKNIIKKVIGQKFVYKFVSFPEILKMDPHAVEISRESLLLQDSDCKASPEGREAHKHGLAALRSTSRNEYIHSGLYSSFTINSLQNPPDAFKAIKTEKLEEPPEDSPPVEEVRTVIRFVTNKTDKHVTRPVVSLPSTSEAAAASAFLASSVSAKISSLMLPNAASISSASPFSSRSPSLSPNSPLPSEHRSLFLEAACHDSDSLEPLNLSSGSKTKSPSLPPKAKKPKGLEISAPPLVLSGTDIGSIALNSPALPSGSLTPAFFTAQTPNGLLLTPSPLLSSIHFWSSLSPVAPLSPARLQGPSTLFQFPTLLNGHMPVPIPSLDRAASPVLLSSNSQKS
Summary of the method: as §1

[12] = biological target: T8, FEV (Homo sapiens, UniProt Q99581 1-238)
T8 sequence: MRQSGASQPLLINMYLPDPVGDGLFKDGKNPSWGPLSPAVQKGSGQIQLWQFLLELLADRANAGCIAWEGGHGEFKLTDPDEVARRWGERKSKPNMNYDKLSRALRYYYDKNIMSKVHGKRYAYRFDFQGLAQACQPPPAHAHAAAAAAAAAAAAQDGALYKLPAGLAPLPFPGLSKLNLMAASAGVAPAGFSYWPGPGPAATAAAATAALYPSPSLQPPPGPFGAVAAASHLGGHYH
Summary of the method: as §1

[13] = biological target: ELF4 (Homo sapiens, UniProt Q99607 1-663)
Summary of the method: as §1

[14] = biological target: ETV1 (Homo sapiens, UniProt P50549 1-477)
Summary of the method: as §1

[15] = biological target: T9, ETV3L (Homo sapiens, UniProt Q6ZN32 1-361)
T9 sequence: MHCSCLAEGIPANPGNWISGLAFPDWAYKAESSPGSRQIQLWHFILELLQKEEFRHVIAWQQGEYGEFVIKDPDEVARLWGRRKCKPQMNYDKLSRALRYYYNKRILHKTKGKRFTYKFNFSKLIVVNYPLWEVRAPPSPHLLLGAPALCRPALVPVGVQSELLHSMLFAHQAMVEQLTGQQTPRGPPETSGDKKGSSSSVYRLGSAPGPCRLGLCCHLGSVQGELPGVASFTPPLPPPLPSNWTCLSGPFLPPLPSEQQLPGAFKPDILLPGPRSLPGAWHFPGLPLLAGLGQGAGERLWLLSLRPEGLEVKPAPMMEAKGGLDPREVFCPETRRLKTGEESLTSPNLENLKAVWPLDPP
Summary of the method: as §1

[16] = biological target: T10, ETS2 (Homo sapiens, UniProt P15036 1-469)
T10 sequence: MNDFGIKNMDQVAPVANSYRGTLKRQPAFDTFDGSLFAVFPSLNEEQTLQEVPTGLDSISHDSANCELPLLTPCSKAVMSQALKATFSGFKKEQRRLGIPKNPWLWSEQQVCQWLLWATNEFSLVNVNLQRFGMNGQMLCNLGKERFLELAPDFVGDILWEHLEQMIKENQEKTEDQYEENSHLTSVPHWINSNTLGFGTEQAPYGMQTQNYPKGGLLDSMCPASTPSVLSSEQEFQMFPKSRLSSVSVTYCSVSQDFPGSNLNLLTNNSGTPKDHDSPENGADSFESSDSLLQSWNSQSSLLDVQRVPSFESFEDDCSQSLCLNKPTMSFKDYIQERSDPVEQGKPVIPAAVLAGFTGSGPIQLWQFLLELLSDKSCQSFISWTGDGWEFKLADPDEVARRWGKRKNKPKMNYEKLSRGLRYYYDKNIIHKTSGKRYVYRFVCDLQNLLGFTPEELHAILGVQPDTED
Summary of the method: as §1

[17] = biological target: T11, ETV3 (Homo sapiens, UniProt P41162-2 1-143)
T11 sequence: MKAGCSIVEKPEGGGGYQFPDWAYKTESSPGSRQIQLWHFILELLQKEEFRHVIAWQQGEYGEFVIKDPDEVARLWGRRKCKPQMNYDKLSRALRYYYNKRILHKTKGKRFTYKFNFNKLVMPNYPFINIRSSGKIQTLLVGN
Summary of the method: as §1

[18] = biological target: ETV6 (Homo sapiens, UniProt P41212 1-452)
Summary of the method: as §1

Sequence of SPIB (Q01892 whole entry): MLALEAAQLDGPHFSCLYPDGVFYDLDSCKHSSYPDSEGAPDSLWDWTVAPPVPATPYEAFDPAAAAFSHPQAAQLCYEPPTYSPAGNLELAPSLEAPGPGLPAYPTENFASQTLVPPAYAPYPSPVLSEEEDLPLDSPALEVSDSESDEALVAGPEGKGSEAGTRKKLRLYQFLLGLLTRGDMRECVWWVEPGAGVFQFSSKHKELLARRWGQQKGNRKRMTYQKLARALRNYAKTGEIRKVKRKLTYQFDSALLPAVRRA
Sequence of ETV5 (P41161 whole entry): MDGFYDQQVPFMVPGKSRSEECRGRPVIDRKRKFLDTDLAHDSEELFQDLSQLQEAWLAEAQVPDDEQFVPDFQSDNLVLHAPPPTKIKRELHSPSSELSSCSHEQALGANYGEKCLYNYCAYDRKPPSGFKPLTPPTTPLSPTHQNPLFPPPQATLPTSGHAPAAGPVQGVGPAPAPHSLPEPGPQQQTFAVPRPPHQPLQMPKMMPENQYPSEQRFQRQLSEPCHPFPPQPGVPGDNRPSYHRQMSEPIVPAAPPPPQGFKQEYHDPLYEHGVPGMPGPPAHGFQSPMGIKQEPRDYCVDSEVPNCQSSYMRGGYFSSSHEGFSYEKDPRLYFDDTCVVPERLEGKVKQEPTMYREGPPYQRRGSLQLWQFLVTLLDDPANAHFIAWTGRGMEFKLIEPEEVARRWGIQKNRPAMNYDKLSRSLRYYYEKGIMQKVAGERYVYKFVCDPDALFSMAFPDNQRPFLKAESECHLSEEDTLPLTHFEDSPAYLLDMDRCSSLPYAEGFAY
Sequence of ETV6 (P41212 whole entry): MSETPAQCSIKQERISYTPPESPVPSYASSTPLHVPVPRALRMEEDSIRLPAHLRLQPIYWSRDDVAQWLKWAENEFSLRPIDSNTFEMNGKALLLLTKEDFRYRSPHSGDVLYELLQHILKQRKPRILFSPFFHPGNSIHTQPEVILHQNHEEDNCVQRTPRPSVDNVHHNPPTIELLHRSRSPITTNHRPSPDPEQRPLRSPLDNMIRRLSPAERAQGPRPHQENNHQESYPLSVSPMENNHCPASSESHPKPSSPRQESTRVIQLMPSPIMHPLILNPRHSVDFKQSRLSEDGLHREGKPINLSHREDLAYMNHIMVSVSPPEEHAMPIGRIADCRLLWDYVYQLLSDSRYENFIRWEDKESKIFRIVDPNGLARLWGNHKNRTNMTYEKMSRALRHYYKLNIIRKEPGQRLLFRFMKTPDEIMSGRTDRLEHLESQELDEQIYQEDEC
Sequence of ELF1 (P32519 whole entry): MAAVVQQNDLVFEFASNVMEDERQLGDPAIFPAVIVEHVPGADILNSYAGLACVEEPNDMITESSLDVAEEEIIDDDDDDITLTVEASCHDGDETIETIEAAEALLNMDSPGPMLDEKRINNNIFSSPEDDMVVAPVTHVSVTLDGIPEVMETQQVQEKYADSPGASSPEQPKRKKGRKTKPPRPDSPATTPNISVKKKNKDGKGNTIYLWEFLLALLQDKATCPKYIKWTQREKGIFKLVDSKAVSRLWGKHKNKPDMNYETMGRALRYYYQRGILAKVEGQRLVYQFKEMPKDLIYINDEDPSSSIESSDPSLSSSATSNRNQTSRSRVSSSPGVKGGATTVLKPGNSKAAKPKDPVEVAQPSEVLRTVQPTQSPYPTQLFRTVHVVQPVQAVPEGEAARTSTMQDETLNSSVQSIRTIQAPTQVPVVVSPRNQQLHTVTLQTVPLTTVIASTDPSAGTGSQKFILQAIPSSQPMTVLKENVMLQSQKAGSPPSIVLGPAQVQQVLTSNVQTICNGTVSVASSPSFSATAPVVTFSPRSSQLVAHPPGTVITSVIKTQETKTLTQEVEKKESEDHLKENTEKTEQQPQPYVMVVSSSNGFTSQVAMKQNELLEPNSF
Sequence of ELF4 (Q99607 whole entry): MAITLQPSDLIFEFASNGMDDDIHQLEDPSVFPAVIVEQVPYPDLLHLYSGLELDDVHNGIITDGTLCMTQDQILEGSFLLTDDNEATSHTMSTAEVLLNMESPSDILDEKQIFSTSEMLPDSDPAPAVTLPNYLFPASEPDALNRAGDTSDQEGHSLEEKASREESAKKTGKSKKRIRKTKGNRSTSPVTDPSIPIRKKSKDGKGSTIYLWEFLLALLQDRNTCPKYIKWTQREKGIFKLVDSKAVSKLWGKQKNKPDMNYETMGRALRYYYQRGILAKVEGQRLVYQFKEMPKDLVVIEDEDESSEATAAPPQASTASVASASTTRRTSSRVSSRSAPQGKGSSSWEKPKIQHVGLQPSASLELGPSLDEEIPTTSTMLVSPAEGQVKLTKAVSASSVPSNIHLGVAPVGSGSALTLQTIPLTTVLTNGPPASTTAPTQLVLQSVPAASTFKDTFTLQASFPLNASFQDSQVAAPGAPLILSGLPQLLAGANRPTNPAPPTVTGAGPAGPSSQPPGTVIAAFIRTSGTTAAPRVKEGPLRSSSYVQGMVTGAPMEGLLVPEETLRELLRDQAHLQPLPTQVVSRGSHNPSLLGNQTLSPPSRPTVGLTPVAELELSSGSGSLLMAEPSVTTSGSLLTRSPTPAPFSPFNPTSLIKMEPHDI
Sequence of ETV1 (P50549 whole entry): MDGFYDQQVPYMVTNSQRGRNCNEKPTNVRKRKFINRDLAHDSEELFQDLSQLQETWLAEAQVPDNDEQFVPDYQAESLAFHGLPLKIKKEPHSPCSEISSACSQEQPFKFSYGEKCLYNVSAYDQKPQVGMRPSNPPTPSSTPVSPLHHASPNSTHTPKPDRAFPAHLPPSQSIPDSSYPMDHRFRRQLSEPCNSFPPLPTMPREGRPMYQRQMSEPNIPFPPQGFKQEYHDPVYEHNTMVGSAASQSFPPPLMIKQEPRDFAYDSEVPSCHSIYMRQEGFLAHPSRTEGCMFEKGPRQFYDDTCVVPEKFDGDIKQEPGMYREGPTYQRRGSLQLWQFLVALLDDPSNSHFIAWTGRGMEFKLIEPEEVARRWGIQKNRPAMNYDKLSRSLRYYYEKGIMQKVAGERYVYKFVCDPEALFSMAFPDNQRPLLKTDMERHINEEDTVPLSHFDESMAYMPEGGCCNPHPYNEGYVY

Sequence	binding signal [1]	binding signal [2]	binding signal [3]	binding signal [4]	binding signal [5]	binding signal [6]	binding signal [7]	binding signal [8]	binding signal [9]	binding signal [10]	binding signal [11]	binding signal [12]	binding signal [13]	binding signal [14]	binding signal [15]	binding signal [16]	binding signal [17]	binding signal [18]
TTGGCG	1.07 fold enrichment (6-mer frequency, TF over GST control)	1.02 fold enrichment (6-mer frequency, TF over GST control)	1.05 fold enrichment (6-mer frequency, TF over GST control)	1.13 fold enrichment (6-mer frequency, TF over GST control)	1.02 fold enrichment (6-mer frequency, TF over GST control)	1.09 fold enrichment (6-mer frequency, TF over GST control)	1.01 fold enrichment (6-mer frequency, TF over GST control)	–	–	–	–	–	–	–	–	–	–	–
GCTTGT	1.22 fold enrichment (6-mer frequency, TF over GST control)	1.08 fold enrichment (6-mer frequency, TF over GST control)	1.15 fold enrichment (6-mer frequency, TF over GST control)	1.13 fold enrichment (6-mer frequency, TF over GST control)	1.2 fold enrichment (6-mer frequency, TF over GST control)	1.26 fold enrichment (6-mer frequency, TF over GST control)	1.18 fold enrichment (6-mer frequency, TF over GST control)	1.05 fold enrichment (6-mer frequency, TF over GST control)	1.11 fold enrichment (6-mer frequency, TF over GST control)	1.13 fold enrichment (6-mer frequency, TF over GST control)	1.12 fold enrichment (6-mer frequency, TF over GST control)	1.02 fold enrichment (6-mer frequency, TF over GST control)	1.07 fold enrichment (6-mer frequency, TF over GST control)	1.13 fold enrichment (6-mer frequency, TF over GST control)	1.02 fold enrichment (6-mer frequency, TF over GST control)	1.07 fold enrichment (6-mer frequency, TF over GST control)	1.11 fold enrichment (6-mer frequency, TF over GST control)	1.02 fold enrichment (6-mer frequency, TF over GST control)
